In publication PMC7862700, “An all-to-all approach to the identification of sequence-specific readers for epigenetic DNA modifications on cytosine”:

What was measured:
Assay in all cases: DAPPL (digital affinity profiling via proximity ligation, sequencing); 10 mM Tris-HCl pH 7.5, 50 mM NaCl, 1 mM DTT, 4% glycerol, room temperature, 30 min; GST-TFs on glutathione beads, 16-mer random dsDNA library, 0.1% formaldehyde crosslink after washing; high values mean tight binding
FEV = biological target: T1, FEV (Homo sapiens, UniProt Q99581 1-238); conditions: protein: recombinant; tags: N-terminal GST; dsDNA, one strand shown
T1 sequence: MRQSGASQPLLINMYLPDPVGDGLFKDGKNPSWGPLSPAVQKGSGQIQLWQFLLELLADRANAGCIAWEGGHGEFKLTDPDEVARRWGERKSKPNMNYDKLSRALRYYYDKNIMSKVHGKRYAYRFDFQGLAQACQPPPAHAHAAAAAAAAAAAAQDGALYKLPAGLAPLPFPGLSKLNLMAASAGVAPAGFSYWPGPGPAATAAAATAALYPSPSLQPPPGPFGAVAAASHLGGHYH
Summary of the method: (§1)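 In yeast, human transcription factors were expressed with a GST fusion, then pulled down on glutathione beads and given DNA barcodes. Pooled with a tag-only sample, they were exposed to 200 nmole of a 16-mer random double-stranded DNA library (Tris/NaCl/DTT/glycerol buffer, room temperature, 30 min), washed, crosslinked with 0.1% formaldehyde, proximity-ligated using BsaI/T4 ligase for 1 h at 37 °C, PCR-amplified and read on an Illumina NextSeq500. Each hexamer's frequency of reads for a factor, divided by the matching frequency for the tag-only sample, gives the binding signal.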

ETV5 = ETV5 (Homo sapiens, UniProt P41161 1-510); conditions: protein: recombinant; tags: N-terminal GST; dsDNA, one strand shown
Chain of ETV5 (P41161 whole entry): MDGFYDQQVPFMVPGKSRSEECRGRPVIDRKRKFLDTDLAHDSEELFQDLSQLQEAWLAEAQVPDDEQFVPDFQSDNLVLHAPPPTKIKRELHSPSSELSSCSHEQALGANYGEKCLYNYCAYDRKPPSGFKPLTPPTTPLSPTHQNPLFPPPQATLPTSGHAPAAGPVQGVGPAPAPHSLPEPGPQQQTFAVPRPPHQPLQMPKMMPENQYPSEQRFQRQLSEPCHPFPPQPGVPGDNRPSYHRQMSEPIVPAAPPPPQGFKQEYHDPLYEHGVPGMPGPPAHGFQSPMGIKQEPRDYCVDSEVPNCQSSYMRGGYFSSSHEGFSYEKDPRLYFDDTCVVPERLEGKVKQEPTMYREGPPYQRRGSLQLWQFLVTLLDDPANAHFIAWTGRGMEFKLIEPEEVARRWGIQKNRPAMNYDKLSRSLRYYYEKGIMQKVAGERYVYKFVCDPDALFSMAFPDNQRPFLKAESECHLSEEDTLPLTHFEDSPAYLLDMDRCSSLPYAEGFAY
Summary of the method: as §1

HSF1 = HSF1 (Homo sapiens, UniProt Q00613 1-529); conditions: protein: recombinant; tags: N-terminal GST; chain copies: 3; dsDNA, one strand shown
Chain of HSF1 (Q00613 whole entry): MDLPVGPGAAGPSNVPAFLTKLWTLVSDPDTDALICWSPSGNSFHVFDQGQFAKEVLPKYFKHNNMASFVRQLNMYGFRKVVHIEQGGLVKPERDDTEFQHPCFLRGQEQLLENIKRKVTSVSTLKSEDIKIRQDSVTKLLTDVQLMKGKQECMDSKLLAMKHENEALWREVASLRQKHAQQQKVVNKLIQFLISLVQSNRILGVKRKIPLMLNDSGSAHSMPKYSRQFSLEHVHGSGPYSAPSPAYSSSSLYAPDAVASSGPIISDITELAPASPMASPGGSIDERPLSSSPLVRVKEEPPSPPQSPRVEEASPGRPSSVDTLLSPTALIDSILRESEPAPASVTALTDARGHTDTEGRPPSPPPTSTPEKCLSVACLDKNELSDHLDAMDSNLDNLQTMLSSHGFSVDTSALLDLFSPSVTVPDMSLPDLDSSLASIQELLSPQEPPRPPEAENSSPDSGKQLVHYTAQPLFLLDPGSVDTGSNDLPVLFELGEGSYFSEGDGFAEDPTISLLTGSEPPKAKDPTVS
Summary of the method: as §1

SPIC = biological target: T2, SPIC (Homo sapiens, UniProt Q8N5J4 1-248); conditions: protein: recombinant; tags: N-terminal GST; dsDNA, one strand shown
T2 sequence: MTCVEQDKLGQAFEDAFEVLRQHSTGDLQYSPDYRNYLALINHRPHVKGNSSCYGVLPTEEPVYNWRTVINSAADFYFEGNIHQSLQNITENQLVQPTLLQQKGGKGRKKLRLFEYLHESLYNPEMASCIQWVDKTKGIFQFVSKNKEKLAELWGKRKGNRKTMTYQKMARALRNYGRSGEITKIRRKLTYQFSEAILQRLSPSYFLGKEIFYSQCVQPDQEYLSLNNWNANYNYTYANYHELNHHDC
Summary of the method: as §1

ELF4 = ELF4 (Homo sapiens, UniProt Q99607 1-663); conditions: protein: recombinant; tags: N-terminal GST; dsDNA, one strand shown
Chain of ELF4 (Q99607 whole entry): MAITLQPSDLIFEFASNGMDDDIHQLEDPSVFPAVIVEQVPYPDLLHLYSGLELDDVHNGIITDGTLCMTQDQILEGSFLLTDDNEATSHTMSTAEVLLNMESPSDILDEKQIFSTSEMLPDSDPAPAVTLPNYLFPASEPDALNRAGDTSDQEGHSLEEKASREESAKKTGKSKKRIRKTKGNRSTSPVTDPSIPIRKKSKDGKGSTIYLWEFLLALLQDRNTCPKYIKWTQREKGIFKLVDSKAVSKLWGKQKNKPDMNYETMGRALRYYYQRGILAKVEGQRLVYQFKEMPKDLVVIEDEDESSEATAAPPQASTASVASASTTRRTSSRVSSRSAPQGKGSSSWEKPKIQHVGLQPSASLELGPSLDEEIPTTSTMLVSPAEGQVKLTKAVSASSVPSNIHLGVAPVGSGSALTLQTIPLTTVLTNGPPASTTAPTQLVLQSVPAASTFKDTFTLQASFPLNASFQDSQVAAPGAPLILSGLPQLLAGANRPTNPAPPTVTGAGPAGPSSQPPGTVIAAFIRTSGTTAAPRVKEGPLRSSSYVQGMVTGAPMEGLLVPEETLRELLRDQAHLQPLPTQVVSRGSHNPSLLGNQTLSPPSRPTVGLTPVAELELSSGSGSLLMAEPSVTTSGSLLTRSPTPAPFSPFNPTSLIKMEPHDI
Summary of the method: as §1

ELK4 = biological target: T3, ELK4 (Homo sapiens, UniProt P28324-2 1-405); conditions: protein: recombinant; tags: N-terminal GST; dsDNA, one strand shown
T3 sequence: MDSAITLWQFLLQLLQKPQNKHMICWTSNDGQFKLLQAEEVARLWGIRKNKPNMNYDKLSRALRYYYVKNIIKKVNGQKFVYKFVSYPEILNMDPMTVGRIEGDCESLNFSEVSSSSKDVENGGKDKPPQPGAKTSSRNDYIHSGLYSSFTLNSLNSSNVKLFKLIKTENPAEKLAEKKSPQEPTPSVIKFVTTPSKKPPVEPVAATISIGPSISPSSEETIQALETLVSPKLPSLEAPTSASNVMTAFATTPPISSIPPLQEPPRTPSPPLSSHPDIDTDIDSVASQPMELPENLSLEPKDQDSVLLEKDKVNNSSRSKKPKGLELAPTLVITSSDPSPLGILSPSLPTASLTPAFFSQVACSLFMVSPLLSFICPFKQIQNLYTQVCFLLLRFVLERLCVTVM
Summary of the method: as §1

ETV2 = biological target: T4, ETV2 (Homo sapiens, UniProt O00321 1-342); conditions: protein: recombinant; tags: N-terminal GST; dsDNA, one strand shown
T4 sequence: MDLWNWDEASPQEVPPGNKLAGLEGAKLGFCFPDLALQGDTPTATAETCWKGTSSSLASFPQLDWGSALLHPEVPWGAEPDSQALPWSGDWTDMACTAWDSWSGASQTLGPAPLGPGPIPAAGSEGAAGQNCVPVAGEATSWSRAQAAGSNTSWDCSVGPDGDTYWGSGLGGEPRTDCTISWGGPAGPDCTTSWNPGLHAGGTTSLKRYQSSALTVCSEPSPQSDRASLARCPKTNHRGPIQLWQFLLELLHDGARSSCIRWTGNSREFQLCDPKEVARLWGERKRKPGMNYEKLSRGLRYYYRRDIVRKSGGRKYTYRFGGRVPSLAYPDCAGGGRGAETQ
Summary of the method: as §1

ELF3 = biological target: T5, ELF3 (Homo sapiens, UniProt P78545 1-371); conditions: protein: recombinant; tags: N-terminal GST; dsDNA, one strand shown
T5 sequence: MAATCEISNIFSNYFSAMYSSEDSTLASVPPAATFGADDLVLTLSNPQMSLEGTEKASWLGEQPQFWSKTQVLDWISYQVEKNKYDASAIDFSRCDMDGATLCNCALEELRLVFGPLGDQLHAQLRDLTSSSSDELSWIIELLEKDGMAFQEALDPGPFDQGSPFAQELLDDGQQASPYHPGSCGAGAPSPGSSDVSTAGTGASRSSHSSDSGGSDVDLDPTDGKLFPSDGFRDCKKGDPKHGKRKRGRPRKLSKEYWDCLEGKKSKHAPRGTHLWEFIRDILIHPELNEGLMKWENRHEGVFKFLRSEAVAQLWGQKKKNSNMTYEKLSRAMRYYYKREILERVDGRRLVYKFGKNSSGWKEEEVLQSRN
Summary of the method: as §1

CRX = CRX (Homo sapiens, UniProt O43186 1-299); conditions: protein: recombinant; tags: N-terminal GST; dsDNA, one strand shown
Chain of CRX (O43186 whole entry): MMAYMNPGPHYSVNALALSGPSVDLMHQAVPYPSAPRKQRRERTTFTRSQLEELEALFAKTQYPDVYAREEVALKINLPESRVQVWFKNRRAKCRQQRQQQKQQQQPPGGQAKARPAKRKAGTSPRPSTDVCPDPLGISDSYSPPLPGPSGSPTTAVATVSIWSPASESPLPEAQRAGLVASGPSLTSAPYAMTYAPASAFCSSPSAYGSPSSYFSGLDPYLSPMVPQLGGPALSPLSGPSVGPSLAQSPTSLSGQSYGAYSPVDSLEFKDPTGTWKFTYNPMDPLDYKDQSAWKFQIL
Summary of the method: as §1

ETV1 = ETV1 (Homo sapiens, UniProt P50549 1-477); conditions: protein: recombinant; tags: N-terminal GST; dsDNA, one strand shown
Chain of ETV1 (P50549 whole entry): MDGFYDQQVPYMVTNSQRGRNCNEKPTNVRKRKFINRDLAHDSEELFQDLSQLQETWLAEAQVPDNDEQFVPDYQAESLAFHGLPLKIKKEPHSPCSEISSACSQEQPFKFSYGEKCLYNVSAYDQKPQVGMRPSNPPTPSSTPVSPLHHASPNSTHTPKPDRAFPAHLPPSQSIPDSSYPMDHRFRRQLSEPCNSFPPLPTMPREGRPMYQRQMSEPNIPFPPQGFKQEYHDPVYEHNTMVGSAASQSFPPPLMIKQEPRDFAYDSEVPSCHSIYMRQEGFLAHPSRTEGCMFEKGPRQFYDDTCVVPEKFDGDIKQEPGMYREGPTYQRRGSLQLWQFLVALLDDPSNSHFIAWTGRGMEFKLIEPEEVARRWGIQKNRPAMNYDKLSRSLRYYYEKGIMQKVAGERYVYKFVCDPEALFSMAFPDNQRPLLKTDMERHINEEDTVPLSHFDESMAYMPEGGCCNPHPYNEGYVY
Summary of the method: as §1

ERF = biological target: T6, ERF (Homo sapiens, UniProt P50548 1-548); conditions: protein: recombinant; tags: N-terminal GST; dsDNA, one strand shown
T6 sequence: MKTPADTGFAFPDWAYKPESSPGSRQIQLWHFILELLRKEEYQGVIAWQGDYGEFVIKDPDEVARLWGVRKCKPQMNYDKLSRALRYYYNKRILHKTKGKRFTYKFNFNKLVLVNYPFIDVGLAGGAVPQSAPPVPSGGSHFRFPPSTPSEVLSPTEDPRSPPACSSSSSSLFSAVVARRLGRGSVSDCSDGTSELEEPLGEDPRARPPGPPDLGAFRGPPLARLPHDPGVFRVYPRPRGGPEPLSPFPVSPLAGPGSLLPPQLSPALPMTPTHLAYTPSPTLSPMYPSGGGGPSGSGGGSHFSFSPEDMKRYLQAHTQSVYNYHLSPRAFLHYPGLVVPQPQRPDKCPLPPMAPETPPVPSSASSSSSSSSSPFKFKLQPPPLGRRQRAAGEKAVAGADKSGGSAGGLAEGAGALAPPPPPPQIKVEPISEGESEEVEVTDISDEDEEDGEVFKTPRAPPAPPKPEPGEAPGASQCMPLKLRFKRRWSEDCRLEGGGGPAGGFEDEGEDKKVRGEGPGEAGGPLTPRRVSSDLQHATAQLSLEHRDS
Summary of the method: as §1

ETV3L = biological target: T7, ETV3L (Homo sapiens, UniProt Q6ZN32 1-361); conditions: protein: recombinant; tags: N-terminal GST; dsDNA, one strand shown
T7 sequence: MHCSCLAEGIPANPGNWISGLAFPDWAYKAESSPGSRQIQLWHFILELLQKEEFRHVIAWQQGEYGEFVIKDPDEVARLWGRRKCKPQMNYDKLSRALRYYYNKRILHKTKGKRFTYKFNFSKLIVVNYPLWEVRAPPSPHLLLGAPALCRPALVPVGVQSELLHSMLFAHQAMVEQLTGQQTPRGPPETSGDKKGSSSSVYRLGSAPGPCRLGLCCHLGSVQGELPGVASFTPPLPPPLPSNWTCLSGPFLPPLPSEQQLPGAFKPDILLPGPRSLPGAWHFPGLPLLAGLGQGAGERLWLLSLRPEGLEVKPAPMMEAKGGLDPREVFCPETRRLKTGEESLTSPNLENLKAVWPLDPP
Summary of the method: as §1

ETS2 = biological target: T8, ETS2 (Homo sapiens, UniProt P15036 1-469); conditions: protein: recombinant; tags: N-terminal GST; dsDNA, one strand shown
T8 sequence: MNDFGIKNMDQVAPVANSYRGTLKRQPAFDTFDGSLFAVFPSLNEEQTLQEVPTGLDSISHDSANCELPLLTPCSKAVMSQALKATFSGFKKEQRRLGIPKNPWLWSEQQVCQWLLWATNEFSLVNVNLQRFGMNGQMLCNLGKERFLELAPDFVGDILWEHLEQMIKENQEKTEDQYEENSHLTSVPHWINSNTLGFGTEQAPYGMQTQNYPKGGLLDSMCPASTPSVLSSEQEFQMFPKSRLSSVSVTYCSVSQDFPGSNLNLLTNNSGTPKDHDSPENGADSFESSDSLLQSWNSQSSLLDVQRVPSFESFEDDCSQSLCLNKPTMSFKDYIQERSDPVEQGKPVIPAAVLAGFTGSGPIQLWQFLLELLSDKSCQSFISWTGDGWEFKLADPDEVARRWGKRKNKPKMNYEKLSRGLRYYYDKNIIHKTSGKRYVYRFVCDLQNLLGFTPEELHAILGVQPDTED
Summary of the method: as §1

SPDEF = biological target: T9, SPDEF (Homo sapiens, UniProt O95238 1-335); conditions: protein: recombinant; tags: N-terminal GST; dsDNA, one strand shown
T9 sequence: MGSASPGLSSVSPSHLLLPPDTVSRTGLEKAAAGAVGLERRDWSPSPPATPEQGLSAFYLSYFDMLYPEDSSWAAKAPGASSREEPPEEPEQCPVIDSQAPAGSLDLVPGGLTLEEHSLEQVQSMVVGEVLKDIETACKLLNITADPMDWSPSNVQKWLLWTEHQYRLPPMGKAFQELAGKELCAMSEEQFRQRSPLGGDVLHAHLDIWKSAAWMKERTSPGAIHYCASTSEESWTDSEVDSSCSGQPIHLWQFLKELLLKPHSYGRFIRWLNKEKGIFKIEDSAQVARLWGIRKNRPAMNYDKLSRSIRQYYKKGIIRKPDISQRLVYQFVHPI
Summary of the method: as §1

ETV7 = biological target: T10, ETV7 (Homo sapiens, UniProt Q9Y603 1-341); conditions: protein: recombinant; tags: N-terminal GST; dsDNA, one strand shown
T10 sequence: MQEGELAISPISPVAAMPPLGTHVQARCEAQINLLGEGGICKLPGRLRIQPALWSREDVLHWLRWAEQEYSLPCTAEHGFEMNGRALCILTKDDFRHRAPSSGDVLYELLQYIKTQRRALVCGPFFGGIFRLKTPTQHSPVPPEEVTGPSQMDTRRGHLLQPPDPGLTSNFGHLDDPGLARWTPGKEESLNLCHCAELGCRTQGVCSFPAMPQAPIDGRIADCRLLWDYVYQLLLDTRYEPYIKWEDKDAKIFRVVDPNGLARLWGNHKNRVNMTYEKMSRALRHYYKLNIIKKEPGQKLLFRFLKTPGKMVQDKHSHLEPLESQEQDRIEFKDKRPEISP
Summary of the method: as §1

ELF5 = biological target: T11, ELF5 (Homo sapiens, UniProt Q9UKW6-2 1-255); conditions: protein: recombinant; tags: N-terminal GST; dsDNA, one strand shown
T11 sequence: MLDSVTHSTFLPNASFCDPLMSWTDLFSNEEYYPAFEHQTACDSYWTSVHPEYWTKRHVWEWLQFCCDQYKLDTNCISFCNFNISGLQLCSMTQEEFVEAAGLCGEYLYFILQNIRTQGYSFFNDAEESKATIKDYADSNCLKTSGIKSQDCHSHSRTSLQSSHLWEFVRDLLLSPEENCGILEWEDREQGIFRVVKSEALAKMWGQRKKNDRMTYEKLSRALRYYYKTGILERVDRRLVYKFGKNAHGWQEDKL
Summary of the method: as §1

ETV3 = biological target: T12, ETV3 (Homo sapiens, UniProt P41162-2 1-143); conditions: protein: recombinant; tags: N-terminal GST; dsDNA, one strand shown
T12 sequence: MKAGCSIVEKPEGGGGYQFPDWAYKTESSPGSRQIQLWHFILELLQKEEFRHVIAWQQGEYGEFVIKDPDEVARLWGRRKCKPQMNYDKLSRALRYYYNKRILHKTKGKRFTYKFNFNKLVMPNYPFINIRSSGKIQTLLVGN
Summary of the method: as §1

ETV6 = ETV6 (Homo sapiens, UniProt P41212 1-452); conditions: protein: recombinant; tags: N-terminal GST; dsDNA, one strand shown
Chain of ETV6 (P41212 whole entry): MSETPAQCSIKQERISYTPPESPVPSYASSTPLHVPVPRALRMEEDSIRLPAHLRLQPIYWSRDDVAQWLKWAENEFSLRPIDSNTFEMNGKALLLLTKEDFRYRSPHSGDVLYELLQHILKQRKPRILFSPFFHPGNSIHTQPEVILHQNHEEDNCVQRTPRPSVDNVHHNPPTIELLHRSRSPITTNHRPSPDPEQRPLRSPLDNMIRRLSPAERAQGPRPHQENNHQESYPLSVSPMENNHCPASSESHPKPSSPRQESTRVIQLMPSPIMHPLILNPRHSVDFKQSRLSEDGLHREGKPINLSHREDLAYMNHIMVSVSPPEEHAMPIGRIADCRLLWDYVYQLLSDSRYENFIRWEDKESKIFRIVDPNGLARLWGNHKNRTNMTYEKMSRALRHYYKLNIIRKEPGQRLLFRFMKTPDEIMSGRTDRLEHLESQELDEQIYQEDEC
Summary of the method: as §1

Q: What does the source list for ATCATG?
A: binding signal (FEV): 1.13 fold enrichment (6-mer frequency, TF over GST control); binding signal (ETV5): 1.09 fold enrichment (6-mer frequency, TF over GST control); binding signal (HSF1): 1.09 fold enrichment (6-mer frequency, TF over GST control); binding signal (SPIC): 1.09 fold enrichment (6-mer frequency, TF over GST control); binding signal (ELF4): 1.09 fold enrichment (6-mer frequency, TF over GST control); binding signal (ELK4): 1.14 fold enrichment (6-mer frequency, TF over GST control); binding signal (ETV2): 1.18 fold enrichment (6-mer frequency, TF over GST control); binding signal (ELF3): 1.25 fold enrichment (6-mer frequency, TF over GST control); binding signal (CRX): 1.21 fold enrichment (6-mer frequency, TF over GST control); binding signal (ETV1): 1.19 fold enrichment (6-mer frequency, TF over GST control); binding signal (ERF): 1.19 fold enrichment (6-mer frequency, TF over GST control); binding signal (ETV3L): 1.08 fold enrichment (6-mer frequency, TF over GST control); binding signal (ETS2): 1.14 fold enrichment (6-mer frequency, TF over GST control); binding signal (SPDEF): 1.07 fold enrichment (6-mer frequency, TF over GST control); binding signal (ETV7): 1.13 fold enrichment (6-mer frequency, TF over GST control); binding signal (ELF5): 1.11 fold enrichment (6-mer frequency, TF over GST control); binding signal (ETV3): 1.19 fold enrichment (6-mer frequency, TF over GST control); binding signal (ETV6): 1.08 fold enrichment (6-mer frequency, TF over GST control)
